Reference: PubChem BioAssay (EPA / NIEHS)
Active and inactive are the calls of the source. How the source made its calls: active means hit-call score of the fitted dose curve at least 0.9, where 1 is the maximum; inactive means score below 0.9.

Tests used:
[1] = ATG_CRE_CIS: Attagene CIS-FACTORIAL HepG2 Assay for human cAMP Responsive Element (CRE) binding protein 3 (AID 2282926); conditions: HepG2 CRE cis-reporter, Attagene multiplexed mRNA; actives raise or lower the signal
How it was run: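 HepG2 cells transiently transfected with a multiplexed reporter library (CRE-driven unit among them) were dosed for 24 h. Reporter mRNA was quantified by RT-PCR, fluorescent labelling, HpaI digestion and capillary electrophoresis, with bidirectional fitting against DMSO baseline.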

[2] = molecular target: CCAAT/enhancer-binding protein beta (Homo sapiens) (UniProt P17676); test: ATG_C_EBP_CIS: Attagene CIS-FACTORIAL HepG2 Assay for human CCAAT/Enhancer Binding Protein (C/EBP) beta (AID 2282927); conditions: HepG2 Attagene cis-factorial transcription factor reporter; actives raise or lower the signal
How it was run: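 Chemical-treated HepG2 cells (24 h) bearing cis-regulated reporter constructs were processed for total RNA, then reverse transcription, PCR amplification, fluorescent primer extension and fragment analysis; gain- and loss-of-signal were fitted against DMSO.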

[3] = ATG_DR4_LXR_CIS: Attagene CIS-FACTORIAL HepG2 Assay for human Liver X Receptor (LXR), DR4 submotif (AID 2282929); conditions: HepG2 Attagene DR4 cis-reporter, mRNA transcription; actives raise or lower the signal
How it was run: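 Endogenous factor activity at a DR4 cis-element is read as reporter mRNA in transiently transfected HepG2 cells. Exposure lasts 24 h; transcripts are amplified, fluorescently labelled and sized by capillary electrophoresis, with DMSO as baseline.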

[4] = molecular target: Aryl hydrocarbon receptor (Homo sapiens) (UniProt P35869); test: ATG_Ahr_CIS: Attagene CIS-FACTORIAL HepG2 Assay for human Aryl Hydrocarbon Receptor (Ahr) (AID 2282930); conditions: HepG2 AhR cis-factorial reporter transcription; actives raise or lower the signal
How it was run: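 Following 24 h of chemical dosing, transfected HepG2 liver cells with cis-driven reporter units were lysed for RNA; reporter mRNA was quantified via RT-PCR and capillary electrophoresis, and responses fitted bidirectionally from DMSO.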

[5] = ATG_AP_1_CIS: Attagene CIS-FACTORIAL HepG2 Assay for human Activator Protein 1 (AP-1) (AID 2282931); conditions: HepG2 Attagene cis-factorial AP-1 reporter mRNA; actives raise or lower the signal
How it was run: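 Fluorescence of labelled PCR fragments separated by capillary electrophoresis gives reporter mRNA levels. HepG2 with transfected cis-regulated reporter units, 24 h exposure; DMSO serves as baseline for bidirectional curve fits.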

[6] = ATG_AP_2_CIS: Attagene CIS-FACTORIAL HepG2 Assay for human Activator Protein 2 (AP-2) (AID 2282932); conditions: HepG2 AP-2 cis-reporter, Attagene transcription factor profiling; actives raise or lower the signal
How it was run: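 HepG2 cells were transiently transfected with multiple cis-promoter reporter transcription units and dosed for 24 h. Reporter mRNA was measured by RT-PCR with capillary electrophoresis fluorescence; bidirectional fits relative to DMSO baseline.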

[7] = ATG_BRE_CIS: Attagene CIS-FACTORIAL HepG2 Assay for human Bone Morphogenetic Protein (BMP) Response Element (BRE) (AID 2282933); conditions: HepG2 BMP response element reporter, Attagene transcription factor profiling; actives raise or lower the signal
How it was run: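 Fluorescence-labelled reporter cDNA fragments, separated by capillary electrophoresis, gave the signal for this component of a 52-readout multiplex. HepG2 cells were transfected, exposed to chemicals for 24 h, and compared with DMSO using bidirectional fitting.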

[8] = molecular target: Transcription factor E2F1 (Homo sapiens) (UniProt Q01094); test: ATG_E2F_CIS: Attagene CIS-FACTORIAL HepG2 Assay for human E2F Transcription Factor 1 (AID 2282935); conditions: HepG2 Attagene cis-reporter, E2F reporter RNA transcripts; actives raise or lower the signal
How it was run: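 HepG2 cells transiently transfected with multiplexed cis-element reporter units, dosed for 24 h. Reporter mRNA measured by RT-PCR, 6-FAM primer-extension labeling, HpaI digestion and capillary electrophoresis; bidirectional fit versus DMSO baseline.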

[9] = molecular target: Retinoic acid receptor alpha (Homo sapiens) (UniProt P10276); test: ATG_DR5_RAR_CIS: Attagene CIS-FACTORIAL HepG2 Assay for human Retinoic Acid Receptor Alpha (RARE), DR5 submotif (AID 2282934); conditions: HepG2 Attagene cis-factorial RARE DR5 reporter, mRNA; actives raise or lower the signal
How it was run: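 Transfected HepG2 reporter cells are exposed to chemicals for 24 h. Then RNA is extracted and the DR5 element reporter transcript is measured by RT-PCR and capillary electrophoresis, with bidirectional curve fitting relative to DMSO.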

[10] = ATG_CMV_CIS: Attagene CIS-FACTORIAL HepG2 Assay for human CMV (Internal Marker) (AID 2282928); conditions: HepG2 CMV promoter reporter, transcription factor profiling; actives raise or lower the signal;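 further: endpoint acts as a background internal control marker rather than a target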
How it was run: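 HepG2 cells transiently transfected with multiple cis-regulated reporter units; 24 h compound exposure. Reporter mRNA quantified by RT-PCR, 6-FAM primer-extension labeling, HpaI digestion and capillary electrophoresis; bidirectional fitting against DMSO baseline.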

Measured: AC50

Sequence of Aryl hydrocarbon receptor (Homo sapiens) (P35869 whole entry, looked up): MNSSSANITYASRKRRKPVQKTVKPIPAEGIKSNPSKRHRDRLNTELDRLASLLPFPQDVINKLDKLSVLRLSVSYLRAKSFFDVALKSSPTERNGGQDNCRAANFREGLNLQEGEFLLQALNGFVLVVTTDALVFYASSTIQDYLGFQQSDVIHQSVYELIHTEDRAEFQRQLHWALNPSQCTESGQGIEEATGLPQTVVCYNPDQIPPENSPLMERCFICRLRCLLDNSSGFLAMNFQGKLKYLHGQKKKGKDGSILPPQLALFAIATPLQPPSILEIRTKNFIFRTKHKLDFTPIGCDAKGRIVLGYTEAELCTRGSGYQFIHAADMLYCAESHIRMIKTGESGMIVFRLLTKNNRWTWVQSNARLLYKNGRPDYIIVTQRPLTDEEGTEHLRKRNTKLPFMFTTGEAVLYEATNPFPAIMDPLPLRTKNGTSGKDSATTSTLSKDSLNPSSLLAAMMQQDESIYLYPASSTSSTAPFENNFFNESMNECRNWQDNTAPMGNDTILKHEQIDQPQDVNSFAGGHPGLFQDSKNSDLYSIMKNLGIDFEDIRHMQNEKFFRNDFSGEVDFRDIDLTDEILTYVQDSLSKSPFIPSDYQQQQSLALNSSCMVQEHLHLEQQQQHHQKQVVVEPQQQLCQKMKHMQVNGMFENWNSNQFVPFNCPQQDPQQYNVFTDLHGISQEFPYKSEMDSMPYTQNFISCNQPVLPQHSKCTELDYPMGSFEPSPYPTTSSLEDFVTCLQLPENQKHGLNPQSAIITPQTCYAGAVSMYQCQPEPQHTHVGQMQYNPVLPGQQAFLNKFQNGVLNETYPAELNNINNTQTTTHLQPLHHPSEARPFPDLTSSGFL
Sequence of CCAAT/enhancer-binding protein beta (Homo sapiens) (P17676 whole entry, looked up, the tested form may be a part): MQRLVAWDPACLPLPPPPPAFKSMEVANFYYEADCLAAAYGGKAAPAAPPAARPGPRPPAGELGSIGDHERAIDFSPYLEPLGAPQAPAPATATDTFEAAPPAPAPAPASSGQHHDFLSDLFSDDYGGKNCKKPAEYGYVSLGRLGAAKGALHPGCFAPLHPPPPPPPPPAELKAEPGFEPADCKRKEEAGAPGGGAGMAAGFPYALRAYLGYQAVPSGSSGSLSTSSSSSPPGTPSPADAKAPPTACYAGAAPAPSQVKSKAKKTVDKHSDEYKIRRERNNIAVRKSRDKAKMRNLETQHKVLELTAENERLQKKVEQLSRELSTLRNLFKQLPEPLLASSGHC
Sequence of Transcription factor E2F1 (Homo sapiens) (Q01094 whole entry, looked up): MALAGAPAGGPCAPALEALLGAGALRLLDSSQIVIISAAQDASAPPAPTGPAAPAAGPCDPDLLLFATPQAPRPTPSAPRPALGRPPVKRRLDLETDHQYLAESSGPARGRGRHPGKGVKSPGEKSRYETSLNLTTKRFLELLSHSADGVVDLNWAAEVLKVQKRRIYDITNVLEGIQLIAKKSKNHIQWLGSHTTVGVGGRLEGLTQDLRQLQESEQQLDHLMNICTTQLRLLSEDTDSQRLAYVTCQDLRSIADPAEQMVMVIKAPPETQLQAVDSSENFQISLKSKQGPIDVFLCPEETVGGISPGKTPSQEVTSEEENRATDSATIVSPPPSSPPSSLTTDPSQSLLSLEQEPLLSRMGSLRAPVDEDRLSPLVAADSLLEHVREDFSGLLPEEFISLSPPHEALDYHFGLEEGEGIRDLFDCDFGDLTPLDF
Sequence of Retinoic acid receptor alpha (Homo sapiens) (P10276 whole entry, looked up): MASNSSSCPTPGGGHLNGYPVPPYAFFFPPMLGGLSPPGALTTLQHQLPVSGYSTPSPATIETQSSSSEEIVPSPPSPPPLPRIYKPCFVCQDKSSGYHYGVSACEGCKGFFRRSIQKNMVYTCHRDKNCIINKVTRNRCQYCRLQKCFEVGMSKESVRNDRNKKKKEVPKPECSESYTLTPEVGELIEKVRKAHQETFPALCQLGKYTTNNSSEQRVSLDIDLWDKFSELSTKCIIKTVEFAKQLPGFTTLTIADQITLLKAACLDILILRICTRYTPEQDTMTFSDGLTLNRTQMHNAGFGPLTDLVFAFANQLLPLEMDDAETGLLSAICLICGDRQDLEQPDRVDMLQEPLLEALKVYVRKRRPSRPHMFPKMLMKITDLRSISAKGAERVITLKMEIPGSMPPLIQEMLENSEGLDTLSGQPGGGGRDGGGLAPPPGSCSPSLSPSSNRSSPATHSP

CCCC[O][Al]([O]CCCC)[O]CCCC
not listed: [9] | [10]
inactive: all other assays above

OC[C@H]1O[C@@H]2O[C@H]3[C@H](O)[C@@H](O)[C@@H](O[C@H]4[C@H](O)[C@@H](O)[C@@H](O[C@H]5[C@H](O)[C@@H](O)[C@@H](O[C@H]6[C@H](O)[C@@H](O)[C@@H](O[C@H]7[C@H](O)[C@@H](O)[C@@H](O[C@H]8[C@H](O)[C@@H](O)[C@@H](O[C@H]9[C@H](O)[C@@H](O)[C@@H](O[C@H]1[C@H](O)[C@H]2O)O[C@@H]9CO)O[C@@H]8CO)O[C@@H]7CO)O[C@@H]6CO)O[C@@H]5CO)O[C@@H]4CO)O[C@@H]3CO
not listed: [10]
inactive: all other assays above

CC=Cc1ccc(OC)c(OC)c1
not listed: [7] | [9] | [10]
inactive: all other assays above

c1ccc(CN(Cc2ccccc2)Cc2ccccc2)cc1
active: [3] 18.4 µM
not listed: [10]
inactive: all other assays above

[Cl][Au]([Cl])[Cl]
active: [4] 39.8 µM | [5] 72.6 µM
not listed: [10]
inactive: all other assays above

CCCCC1CCC(O)CC1 (configuration not stated)
not listed: [10]
inactive: all other assays above

CCC(C)c1cc([N+](=O)[O-])cc([N+](=O)[O-])c1OC(=O)OC(C)C (configuration not stated)
active: [2] 49.1 µM | [5] 25.8 µM | [6] 39.7 µM | [7] 100 µM
inactive: [1] | [3] | [4] | [8]

Nc1ccccc1[N+](=O)[O-]
not listed: [10]
inactive: all other assays above

CCCC(=O)C(CC)Sc1ccoc1C (configuration not stated)
active: [1] 25.7 µM | [5] 26.5 µM
not listed: [10]
inactive: all other assays above

CC=CC=CCOC(=O)C(C)C
active: [3] 130 µM | [5] 100 µM
not listed: [10]
inactive: all other assays above

C=CCCCCCCCCCC
not listed: [7] | [10]
inactive: all other assays above

CC(C)(CO)[C@@H](O)C(=O)NCCC(=O)O
not listed: [10]
inactive: all other assays above

Nc1ccc(N)c2c1C(=O)c1ccccc1C2=O
active: [1] 3.11 µM | [4] 1.59 µM
not listed: [2]
inactive: all other assays above

Clc1ccc(C(c2ccccc2Cl)C(Cl)Cl)cc1 (configuration not stated)
active: [10] 100 µM | [3] 25.2 µM | [4] 65.6 µM | [5] 100 µM
inactive: [1] | [6] | [9] | [8]

CCc1ccc(O)cc1
active: [4] 68.7 µM
not listed: [2]
inactive: all other assays above

CCN(CCN)c1cccc(C)c1
active: [4] 50 µM
not listed: [2]
inactive: all other assays above

O=C(Nc1ccc2c(c1)Cc1ccccc1-2)C(F)(F)F
active: [4] 10.2 µM
not listed: [2]
inactive: all other assays above
